Assay outcomes (PubChem)
MRP reversal: compounds reversing MRP-mediated drug resistance. actives 0.04% (n = 85,000). H69AR cells + 2 uM doxorubicin, CellTiter-Glo, 72 h. AID 602. differential viability (reversal), % at 10 µM;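 active = viability drop by adding the cancer drug above about 55%, with treated viability meeting a 40% cutoff, limit read from the data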;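 also: viability without doxorubicin minus viability with 2 µM doxorubicin for each compound; larger differential means the compound sensitizes cells more to doxorubicin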
MRP1 act: activates MRP-1 | H69AR cells + doxorubicin, viability rescue, CellTiter-Glo | viability increase, % at 10 µM | actives 0.61% (n = 140,000) | AID 799;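 active = viability gain under doxorubicin at or above a set limit, the compound median plus 3 SD, cut at about 4.7% in these data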;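 also: MRP-1 overexpressing cells given doxorubicin 25 µM after compound pretreatment; 18-22 h compound pretreatment then 72 h with doxorubicin before readout; 0% = doxorubicin-only wells and 100% = vehicle-treated cells without doxorubicin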
LYP act: LYP (human) phosphatase activation | Q9Y2R2 | recombinant LYP, DiFMUP fluorescence; 0 = plate median, 100 = signal doubled | activation, % at 2 µM | actives 0.11% (n = 96,000);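 active = activation at 2 µM above a set limit, the mean plus 5 SD, cut at about 37% in these data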
PLAP act: activates human placental alkaline phosphatase. P05187. purified PLAP enzyme, luminescent substrate read-out; hits give high values. activation fold at 20 µM. actives 1.2% (n = 96,000); in the data active = activation fold above about 2
FAK inh: inhibitors of human focal adhesion kinase; Q05397; biochemical FAK kinase activity assay; inhibition, %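 (tested at 7 µM)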; actives 0.84% (n = 97,000); AID 727; in the data active = inhibition above about 19%;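 also: 0% = DMSO and 100% = reference compound high control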
Target sequence (Q05397 whole entry, looked up): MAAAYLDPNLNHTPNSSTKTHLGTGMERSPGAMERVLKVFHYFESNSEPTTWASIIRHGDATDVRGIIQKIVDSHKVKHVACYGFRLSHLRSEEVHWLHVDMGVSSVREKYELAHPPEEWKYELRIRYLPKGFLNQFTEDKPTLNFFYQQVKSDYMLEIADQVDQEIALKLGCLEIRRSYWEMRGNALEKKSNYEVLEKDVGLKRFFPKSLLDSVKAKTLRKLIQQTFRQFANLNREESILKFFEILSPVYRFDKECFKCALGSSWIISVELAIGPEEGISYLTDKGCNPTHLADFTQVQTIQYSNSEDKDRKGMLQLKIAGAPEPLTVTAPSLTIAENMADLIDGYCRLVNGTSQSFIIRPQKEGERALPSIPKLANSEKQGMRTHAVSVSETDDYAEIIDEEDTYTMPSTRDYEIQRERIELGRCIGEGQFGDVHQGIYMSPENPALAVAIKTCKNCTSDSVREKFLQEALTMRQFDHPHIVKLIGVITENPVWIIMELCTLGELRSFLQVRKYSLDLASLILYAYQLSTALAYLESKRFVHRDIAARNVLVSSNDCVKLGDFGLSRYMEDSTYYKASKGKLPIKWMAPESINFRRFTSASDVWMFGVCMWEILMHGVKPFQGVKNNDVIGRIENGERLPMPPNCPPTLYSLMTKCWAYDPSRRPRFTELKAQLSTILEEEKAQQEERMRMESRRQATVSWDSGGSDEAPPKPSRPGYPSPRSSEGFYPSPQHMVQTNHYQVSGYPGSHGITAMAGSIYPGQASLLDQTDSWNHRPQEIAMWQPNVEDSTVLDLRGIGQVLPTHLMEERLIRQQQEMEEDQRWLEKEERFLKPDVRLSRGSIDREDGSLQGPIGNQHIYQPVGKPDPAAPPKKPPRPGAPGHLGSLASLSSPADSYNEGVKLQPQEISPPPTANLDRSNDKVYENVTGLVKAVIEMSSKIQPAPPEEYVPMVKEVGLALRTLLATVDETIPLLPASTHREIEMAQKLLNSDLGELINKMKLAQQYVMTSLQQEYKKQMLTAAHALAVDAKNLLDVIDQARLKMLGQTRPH
PTPN22 inh 2: inhibitors of human LYP (PTPN22) phosphatase; recombinant LYP catalytic domain, DiFMUP fluorescence; inhibition, % at 2 µM; actives 0.21% (n = 96,000); AID 640;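 active = inhibition at 2 µM at or above a set limit, the screen mean plus 3 SD, cut at about 24% in these data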;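 also: 0% = DMSO with enzyme and 100% = enzyme fully blocked by orthovanadate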
An asterisk follows results filed as active; . = no result shown. A selection: hits, their analogues and other compounds. The true share with any hit is near 2.2%.

SMILES | MRP reversal | MRP1 act | LYP act | PLAP act | FAK inh | PTPN22 inh 2
CCOC(=O)c1c(NC(=O)COc2cccc3c2CCN(C)C3=O)sc2c1CCC2 | . | -2.9 | . | . | . | .
Cc1ccc(CNC(=O)c2sc3nc4c(c(C(F)(F)F)c3c2N)CCC4)cc1 | . | 4.8* | 1.5 | 1.3 | -1.1 | -3.6
COC(=O)c1ccc(CNC(=O)c2ccc(COc3ccccc3)cc2)cc1 | . | 0.7 | . | . | . | .
O=C(COc1cccnc1[N+](=O)[O-])Nc1ccc2c(c1)OC(F)(F)O2 | . | 5.5* | . | . | . | .
N#Cc1c(-c2ccco2)cc(-c2ccccn2)nc1N | -26.9 | -4.9 | 7.7 | 1.3 | 11.3 | -8.8
Cc1cc(C)c(NC(=O)/C=C\C(=O)O)c(Cl)c1 | . | -1.9 | . | . | . | .
N#Cc1c(-c2ccccc2)nc(SCC(=O)N(c2ccccc2)c2ccccc2)[nH]c1=O | . | 7.5* | . | . | . | .
CC(=O)Nc1ccc(Nc2ncnc3c2cnn3-c2ccc(C)cc2C)cc1 | -12.0 | -0.9 | -10.2 | 2* | 0.2 | 7.9
COc1ccc(/C=N/Nc2nc(-c3ccc(Cl)cc3)cc(C(F)(F)F)n2)cc1OC | . | 5.6* | . | . | . | .
COc1ccccc1Nc1nnc(SCc2cc(=O)n3cc(C)ccc3n2)s1 | . | -0.8 | . | . | . | .
Cc1nnc(SCC(=O)N/N=C/c2cn(-c3ccccc3)nc2-c2ccccc2)n1-c1ccccc1 | . | -0.9 | -22.1 | 1.4 | 0.0 | 24.9*
Cc1cccc(C(=O)N/N=C/c2cc(Br)c(Br)o2)c1 | . | -2.8 | . | . | . | .
COC(=O)c1ccc(C)c(-n2c(C)cc(C=O)c2C)c1 | . | -2.0 | . | . | . | .
Cc1cc(=O)oc2c1ccc1oc(/C(=N/O)c3ccccc3)c(C)c12 | -9.7 | 10.1* | -3.1 | 1 | 2.8 | 1.7
Cc1ccc2oc3nc(C)c(C(=O)Nc4cccc(C(F)(F)F)c4)cc3c(=O)c2c1 | . | -4.2 | -28.5 | 0.8 | -2.9 | 30.6*
O=C(Nc1ccc(Cl)c(Cl)c1)Nc1nnc(CSc2ccccc2)s1 | . | -4.7 | . | . | . | .
CC(=O)Nc1ccc(-n2c(C)nc(=O)c(-c3ccccc3)c2C)cc1 | -7.6 | 11.0* | -2.7 | 1.3 | -2.8 | 3.2
S=c1[nH]nc(-c2cc(-c3ccco3)[nH]n2)n1-c1ccccc1Cl | -20.5 | -3.7 | 10.5 | 1.8 | 5.8 | -13.4
Cc1ccc(-c2onc3ccc(C4(C)OCCO4)cc23)cc1 | 10.1 | 0.7 | -0.1 | 1 | 0.4 | -0.6
C=CCn1c(COc2cccc(C)c2)nnc1SCn1nnc2ccccc2c1=O | . | 0.1 | . | . | . | .
C=CCNC(=S)NNC(=O)CCC(O)CCCCC (stereo not given) | -2.8 | -1.3 | -0.9 | 2.4* | -0.9 | 0.0
CCN(CC)C(=O)C(=O)c1c(-c2ccccc2)[nH]c2ccccc12 | . | 23.1* | . | . | . | .
CC(=O)c1c(C)[nH]c(C(=O)Nc2nc(-c3ccc(-c4ccccc4)cc3)cs2)c1C | . | -4.6 | . | . | . | .
CN(CC(=O)NC(=O)NCc1ccco1)Cc1nc2ccccc2c(=O)[nH]1 | 1.5 | -1.0 | . | 2.3* | . | .
Cc1c(Cl)c(C(=O)Nc2nc3ccccc3n2CCN2CCCCC2)nn1C | -2.4 | -3.3 | 10.9 | 2.5* | 0.0 | -14.7
SMILES | MRP reversal | MRP1 act | LYP act | PLAP act | FAK inh | PTPN22 inh 2
CCn1c(CNC(=O)COc2ccc(C(C)C)cc2)nnc1SCC(=O)Nc1ccccc1C(C)C | . | 6.2* | -8.7 | 1.7 | 1.2 | 12.4
O=C(CCN1C(=O)/C(=C/c2ccccc2)SC1=S)NNC(=O)c1cccnc1 | . | 6.6* | . | . | . | .
Cc1ccc(O)c(-c2cc(C(F)(F)C(F)F)[nH]n2)c1 | -5.0 | -1.2 | 1.7 | 2* | 2.8 | -4.0
Cc1c(C(=O)OCC(C)C)[nH]c2c1C(=O)CC(c1ccco1)C2 (stereo not given) | -17.5 | -4.7 | -3.9 | 1.1 | 14.8 | 2.8
COc1ccc(/C=C/C(=O)NCc2cnn(C)c2C)cc1COc1ccc(Br)cc1 | . | 5.3* | -12.9 | 1.4 | -0.6 | 16.2
C/C(CC(=O)NC1CCCC1)=N\NC(=O)c1ccc([N+](=O)[O-])c(Cl)c1 | . | -1.2 | . | . | . | .
CCOC(=O)c1c(NC(=O)OC)sc(C(=O)N(CC)CC)c1C | 76.3* | 0.8 | -3.2 | 1.6 | -0.9 | 4.8
COc1ccc(CCC(=O)N2CCCSC2=Nc2ccc(C(C)=O)cc2)cc1 | . | -1.6 | . | . | . | .
Cc1nnc(NC(=O)CSCc2ccccc2)s1 | 6.6 | -0.1 | 34.7 | 1.1 | -1.3 | -35.9
CCn1cc(Cl)c(C(=O)Nc2nc3ccccc3n2CCN2CCCCC2)n1 | 4.3 | -3.2 | -1.0 | 2.3* | 0.9 | -2.1
COc1cc(CNCc2ccccn2)ccc1OCc1ccc(Cl)cc1 | . | -1.2 | . | . | . | .
COC(=O)c1ccccc1NC(=O)CSc1n[nH]c(C)n1 | 18.6 | 0.1 | -2.7 | . | 5.5 | 1.4
C=C(C)C1CC=C(C)/C(=N\NC(=O)CCc2ccccc2)C1 (stereo not given) | . | 1.0 | . | . | . | .
CCn1ncc(Br)c1C(=O)Nc1cc([N+](=O)[O-])ccc1C | . | -3.3 | . | . | . | .
COC(=O)c1ccccc1NC(=O)CSc1n[nH]c(CC(C)C)n1 | -16.6 | -2.1 | 7.9 | 2.4* | 0.1 | -8.8
CCC(Oc1ccccc1)C(=O)Nc1nnc(C)s1 (stereo not given) | 10.4 | 3.5 | -11.4 | 1.1 | -1.7 | 11.8
CC(C)Oc1ccc(-c2nn(-c3ccccc3)cc2/C=c2\sc3ncnn3c2=O)cc1 | -7.1 | 5.8* | -7.1 | 1.7 | -8.7 | 4.3
CCc1cccc(NC(=O)Cn2c(=O)oc3cc(S(=O)(=O)N4CCOCC4)ccc32)c1 | -2.3 | -3.6 | -7.3 | 1.2 | -6.3 | 6.5
CCCCc1ccc(Nc2ncnc3nc[nH]c23)cc1 | -27.4 | 2.2 | -8.1 | 1.7 | 12.8 | 5.2
Cc1ccc(NC(=O)ON=C2CCCC2)cc1 | . | -4.4 | . | . | . | .
CCOC(=O)Nc1ccc(S(=O)(=O)Nc2cc(C)on2)cc1 | 3.8 | -0.7 | 7.6 | 0.9 | -3.6 | -3.3
COCCN(C(=O)Cc1cccs1)C(C(=O)NCc1ccc(OC)cc1)c1ccc(C(C)C)cc1 (stereo not given) | . | -0.6 | . | 2.6* | -8.4 | .
N#Cc1nc(COc2ccc(F)cc2)oc1N1CCCC1 | -2.2 | 4.8* | 3.3 | 1 | 5.4 | -4.0
Cc1cc([N+](=O)[O-])nn1CC(=O)NNC(=S)Nc1ccc([N+](=O)[O-])cc1 | . | -3.0 | -33.1 | 1.1 | -6.5 | 35.3*
Cc1ccc(NC(=O)N(Cc2ccc3c(c2)OCO3)Cc2cc3cc4c(cc3[nH]c2=O)OCCO4)cc1 | 55.3* | -3.8 | -8.7 | 0.9 | -0.8 | 7.4
SMILES | MRP reversal | MRP1 act | LYP act | PLAP act | FAK inh | PTPN22 inh 2
c1ccc(CNc2c3c(nc4ncnn24)CCCC3)nc1 | -1.5 | -1.4 | -10.4 | 2.5* | -1.2 | 9.6
CC1=Nc2nc(N3CCCCC3)c(C#N)c3c4c(nc(c23)N1)N(c1ccc(C(C)C)cc1)C(=O)C4 | . | -5.3 | . | . | . | .
O=C(NN1C(=O)/C(=C\c2cccnc2)SC1=S)C(c1ccccc1)c1ccccc1 | . | 5.5* | . | . | . | .
Cc1ccc(S(=O)(=O)NC(=O)Nc2c(C)n(C)n(-c3ccccc3)c2=O)cc1 | 4.0 | 0.1 | 5.2 | 1.1 | -3.0 | -5.9
CCC(Sc1nc2n[nH]c(C)c2c(=N)n1-c1cccc(Cl)c1)C(=O)NCCOC (stereo not given) | . | -4.0 | -8.1 | 2.1* | -3.5 | 6.3
COC(=O)CSc1nc2ccccc2nc1SCC(=O)OC | 21.8 | -2.7 | -12.3 | 1 | 2.6 | 9.5
COc1ccc(C2=CSC3=C(C(=O)c4cccc(S(=O)(=O)N(C)C)c4)CCN23)cc1 | 8.7 | -1.3 | -3.6 | 2.9* | 4.0 | 5.2
